Results on 19 compounds are retold here after PubChem BioAssay (EPA / NIEHS).

The structures appear in SMILES notation. Where “and” joins values, the source holds several entries; their conditions need not be identical. Identical values can stand only once. Results filed as inconclusive are left out. The source holds several records for some structures; these can differ, active in one and inactive in another. Calls of active or inactive are those of the source. How the source made its calls, unless noted: active means hit-call score of the fitted dose curve at least 0.9, where 1 is the maximum; inactive means score below 0.9.

Read-out in assay [1]: Interleukin-8 (IL8), CXCL8 (gene 3576)
As to the kind of experiment: BSK_3C_IL8: BioMAP Diversity Plus: 3C Assay for Interleukin-8 (IL8) Biomarker Activity (AID 2283020). The conditions noted are these: primary human endothelial cells (HUVEC); actives raise or lower the signal. The method, boiled down:
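IL-8 was measured by ELISA in HUVEC cultures 24 h after chemical dosing, with gain or loss of signal fitted relative to DMSO. Parallel SRB total-protein staining tracked overt cytotoxicity.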

Read-out in assay [2]: Monokine induced gamma interferon (MIG), CXCL9 (gene 4283)
As to the kind of experiment: BSK_3C_MIG: BioMAP Diversity Plus: 3C Assay for Monokine induced gamma interferon (MIG) Biomarker Activity (AID 2283021).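 On AC50: MIG protein level measured by immunoassay in the treated endothelial cultures.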 The conditions noted are these: primary human endothelial cells (HUVEC); actives raise or lower the signal. In a few lines:
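ELISA measurement of MIG in human umbilical vein endothelial cells 24 h after treatment. Cytotoxicity tracked by SRB staining in parallel cultures; gain or loss of signal fitted relative to DMSO.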

Assay [3] deals with human Vitamin D Receptor (VDR), VDR (gene 7421) (UniProt P11473). As to the kind of experiment: ATG_VDR_TRANS: Attagene TRANS-FACTORIAL HepG2 Assay for human Vitamin D Receptor (VDR) (AID 2283022; active means hit-call score of the fitted dose curve at least 0.9, where 1 is the maximum). In a few lines:
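HepG2 cells were transiently transfected with multiple GAL4-UAS reporter units, so signal reflects exogenous chimeric receptor-Gal4 activity. After 24 h compound exposure, reporter mRNA was measured by RT-PCR, fluorescent labelling and capillary electrophoresis, fitted for gain of signal versus DMSO.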

Assay [4] is described as follows: BSK_3C_SRB: Viability Assessment in the BioMAP Diversity Plus: 3C Assay (AID 2283023).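 Further: fitted both ways against DMSO so a hit may be signal rise or drop.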 The following applies: primary human endothelial cells (HUVEC). The method, boiled down:
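Primary human umbilical vein endothelial cells in the 3C system were read 24 h after compound dosing. Total protein was stained with 0.1% sulforhodamine B after 10% TCA fixation and read at 560 nm, with bidirectional fitting against DMSO as baseline.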

Read-out in assay [5]: Matrix Metallopeptidase 1 (MMP1), MMP1 (gene 4312)
As to the kind of experiment: BSK_BE3C_MMP1: BioMAP Diversity Plus: BE3C Assay for Matrix Metallopeptidase 1 (MMP1) Biomarker Activity (AID 2283024). The following applies: primary human bronchial epithelial cells; actives raise or lower the signal. The method, boiled down: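 ELISA measurement of MMP-1 after 24 h compound exposure of primary human bronchial epithelial cells. Changes in either direction fitted relative to DMSO; parallel SRB staining checked overt cytotoxicity.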

The nature of assay [6]: BSK_3C_Vis: BioMAP Diversity Plus: 3C Assay for Morphology Visualization (AID 2283025).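 Further: fitted both ways so gain or loss versus DMSO counts.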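 On AC50: light microscopy image of cell morphology used as background control.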 The conditions noted are these: primary human endothelial cells (HUVEC). The method, boiled down:
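Light-microscopy visualization of HUVEC cultures at 24 h post-treatment, with DMSO as baseline for bidirectional fitting.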

Read-out in assay [7]: Pselectin, SELP (gene 6403)
As to the kind of experiment: BSK_4H_Pselectin: BioMAP Diversity Plus: 4H Assay for Pselectin Biomarker Activity (AID 2283026). The conditions noted are these: primary human endothelial cells (HUVEC); actives raise or lower the signal. The method, boiled down:
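ELISA of surface P-selectin on HUVEC, 24 h after dosing, with parallel SRB staining (0.1% after 10% TCA fixation, 560 nm) for overt cytotoxicity. Activity fitted in both directions relative to DMSO.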

Assay [8] can be described thus: BSK_4H_SRB: Viability Assessment in the BioMAP Diversity Plus: 4H Assay (AID 2283027).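 Further: cells exposed to compound for 24 h before staining.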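 On AC50: curves fitted both ways versus DMSO so AC50 may be loss or gain.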 The conditions noted are these: primary human endothelial cells (HUVEC). In a few lines: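 HUVEC, 24 h post-dose; 10% TCA fix, 0.1% SRB stain, A560 nm. Total protein = overt cytotoxicity, parallel to biomarker read. Bidirectional fit vs DMSO baseline.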
The nature of assay [9]: BSK_BE3C_SRB: Viability Assessment in the BioMAP Diversity Plus: BE3C Assay (AID 2283028).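 On AC50: fitted both ways so AC50 may mark signal gain or loss versus DMSO.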 The following applies: primary human bronchial epithelial cells. The method, boiled down:
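Human primary bronchial epithelial cells were exposed to test chemicals for 24 h. Total protein in parallel cultures was then measured by staining with 0.1% sulforhodamine B after 10% TCA fixation, with absorbance read at 560 nm. Activity was fitted bidirectionally against DMSO.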

Read-out in assay [10]: Thrombomodulin, THBD (gene 7056)
As to the kind of experiment: BSK_3C_Thrombomodulin: BioMAP Diversity Plus: 3C Assay for Thrombomodulin Biomarker Activity (AID 2283029). The following applies: primary human endothelial cells (HUVEC); actives raise or lower the signal. The method, boiled down: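 ELISA measurement of thrombomodulin on HUVEC surface 24 h after chemical dosing; activity fitted in both directions relative to DMSO vehicle.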

Sequence of human Vitamin D Receptor (VDR), VDR (gene 7421) (P11473 whole entry, looked up, the tested form may be a part): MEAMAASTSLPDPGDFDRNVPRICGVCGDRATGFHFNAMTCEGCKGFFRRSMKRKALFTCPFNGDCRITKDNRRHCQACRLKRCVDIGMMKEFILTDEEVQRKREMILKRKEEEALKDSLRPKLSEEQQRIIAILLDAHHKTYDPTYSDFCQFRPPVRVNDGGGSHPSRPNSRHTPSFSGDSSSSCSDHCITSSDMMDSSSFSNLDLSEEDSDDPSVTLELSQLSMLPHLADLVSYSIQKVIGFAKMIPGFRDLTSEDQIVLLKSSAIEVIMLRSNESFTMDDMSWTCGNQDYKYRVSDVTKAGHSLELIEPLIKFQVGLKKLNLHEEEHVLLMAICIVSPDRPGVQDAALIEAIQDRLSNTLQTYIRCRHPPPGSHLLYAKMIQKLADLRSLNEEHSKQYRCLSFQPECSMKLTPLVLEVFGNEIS

On to `Cc1ccc(O)c(-n2nc3ccccc3n2)c1`, for which the outcome in assay [1], in assay [2], in [3], in assay [4], in assay [5] and in assay [6] was inactive. The result in assay [7], in assay [8], in [9] and in [10] was inactive.

A word on the AC50: it is the concentration giving half of the maximal activity seen. Turning to `O=C(Cl)C(F)(F)C(F)(F)C(F)(F)C(F)(F)C(F)(F)C(F)(F)F`, the AC50 in [1] was 27 µM (active); in assay [5] it was 29.3 µM (active) and 30 µM (active). For the same compound, the outcome in assay [1], in [2], in assay [3], in assay [4], in assay [5] and in assay [7] was inactive. In addition, the outcome in [8], in [9] and in assay [10] was inactive.

Regarding `O=S(=O)(OCC(F)(F)F)C(F)(F)C(F)(F)C(F)(F)C(F)(F)F`, the result in [1], in [2], in assay [3], in assay [4], in assay [5] and in assay [7] was inactive. Moreover, the outcome in [8], in assay [9] and in assay [10] was inactive.

For the compound `O=C(O)C(F)(F)OC(F)(F)C(F)(F)OC(F)(F)C(F)(F)OC(F)(F)F`, the outcome in [1], in assay [2], in assay [3], in assay [4], in assay [7] and in assay [8] was inactive. The outcome in assay [9] and in assay [10] was inactive. Also, the AC50 in [5] is 2.78 µM (active) and 3.97 µM (active) and 11.8 µM (active).

With `C[C@]12CC[C@H]3C(=CCc4cc(O)ccc43)[C@@H]1CCC2=O`, the outcome in [1], in [2], in [3], in [4], in assay [5] and in assay [6] was inactive. In addition, the outcome in assay [7], in [8], in [9] and in assay [10] was inactive.

Turning to `OCC(F)(F)C(F)(F)C(F)(F)C(F)(F)C(F)(F)C(F)(F)C(F)(F)C(F)(F)CO`, the outcome in [1], in assay [2], in [3], in [4], in assay [5] and in [7] was inactive. The outcome in [8], in [9] and in assay [10] was inactive. For the same compound, the AC50 in [4] is 24.6 µM (active); in assay [5], 8.5 µM (active); in assay [7], 9.58 µM (active); in [8], 36.5 µM (active).

Consider `CC(C)CCCC(C)CCO` (centres undefined), for which the outcome in assay [1], in [2], in [3], in [5] and in assay [10] was inactive. The AC50 was 33.8 µM (active) in [4]; 39.6 µM (active) in assay [6]; 31.2 µM (active) in [7]; 28.8 µM (active) in assay [8]; 7.28 µM (active) in assay [9].

Consider `O=S(=O)(O)CCC(F)(F)C(F)(F)C(F)(F)C(F)(F)F`, for which the AC50 in [1] was 30 µM (active). In addition, the result in assay [1], in assay [2], in assay [3], in [4], in [5] and in assay [7] was inactive. Also, the result in assay [8], in assay [9] and in assay [10] was inactive.

`CCN(CC)c1ccc(C=O)cc1`: the outcome in assay [1], in [2], in assay [3], in [4], in [5] and in [6] was inactive. The result in assay [7], in [8], in assay [9] and in assay [10] was inactive.

In the case of `O=C(O)C(F)(F)C(F)(F)C(F)(F)OC(F)(C(F)(F)F)C(F)(F)F`, the outcome in assay [1], in assay [2], in assay [3], in [4], in assay [5] and in assay [7] was inactive. In addition, the outcome in assay [8], in assay [9] and in [10] was inactive. Further, in assay [5], the AC50 is 37 µM (active).

On to `CCN(CC)c1ccc(C=O)c(O)c1`, for which the outcome in assay [1], in assay [2], in assay [3], in assay [4], in assay [5] and in assay [6] was inactive. The result in [7], in assay [8], in assay [9] and in assay [10] was inactive.

For `NC(=O)C(F)(F)C(F)(F)C(F)(F)C(F)(F)C(N)=O`, the result in [1], in assay [2], in assay [3], in assay [4], in [5] and in assay [7] was inactive. Besides, the outcome in [8], in assay [9] and in assay [10] was inactive.

On to `OCC(F)(F)C(F)(F)C(F)(F)C(F)(F)C(F)(F)C(F)(F)CO`, for which the result in [1], in [2], in [3], in assay [4], in assay [5] and in assay [7] was inactive. In addition, the result in assay [8], in [9] and in assay [10] was inactive.

Turning to `O=C(O)CCC(F)(F)C(F)(F)C(F)(F)F`, the outcome in assay [1], in assay [2], in assay [3], in assay [4], in assay [5] and in [7] was inactive. The outcome in assay [8], in assay [9] and in assay [10] was inactive.

For the compound `CO[Si](C)(CCC(F)(F)C(F)(F)C(F)(F)C(F)(F)C(F)(F)C(F)(F)F)OC`, the result in assay [1], in [2], in assay [3], in [4], in assay [5] and in assay [7] was inactive. Besides, the outcome in assay [8], in assay [9] and in assay [10] was inactive.

As for `Cc1ccc(S(=O)(=O)C(I)I)cc1`, the AC50 in assay [1] is 4.26 µM (active); in [2], 3.75 µM (active); in assay [4], 5.27 µM (active); in assay [5] it was 11.4 µM (active); in assay [6], 1.85 µM (active); in assay [7], 1.87 µM (active). For the same compound, the values for the AC50 in assay [8], in [9] and in assay [10] were 1.98 µM (active), 5.15 µM (active) and 4.78 µM (active), respectively.

Regarding `NC(O)(C(F)(F)F)C(F)(F)F`, the outcome in [1], in [2], in assay [3], in assay [4], in assay [5] and in assay [7] was inactive. The result in [8], in assay [9] and in assay [10] was inactive.

In the case of `CCOC(=O)CC(=O)C(F)(F)C(F)(F)F`, the outcome in assay [1], in assay [2], in [3], in assay [4], in assay [5] and in [7] was inactive. Besides, the result in [8], in [9] and in [10] was inactive.

As to `CC(C)(C)c1cc(CCC(=O)NCCCCCCNC(=O)CCc2cc(C(C)(C)C)c(O)c(C(C)(C)C)c2)cc(C(C)(C)C)c1O`, the result in [1], in [2], in assay [4], in assay [5], in assay [7] and in [8] was inactive. The result in [9] and in [10] was inactive. Further, the AC50 in [6] was 3.25 µM (active).
